Reference: ChEMBL document CHEMBL1961873, “Compounds: GSK PKIS; Assays: Nanosyn kinase panel” (2012)

Columns and labels:
[1] = target: Sphingosine kinase 1 (Homo sapiens) (UniProt Q9NYA1); settings: at 1 µM;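 also: mean SPHK1 inhibition value reported from the GSK PKIS kinase panel screen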
[2] = target: T1, Sphingosine kinase 2 (Homo sapiens) (UniProt Q9NRA0); settings: at 0.1 µM
T1 sequence (whole entry): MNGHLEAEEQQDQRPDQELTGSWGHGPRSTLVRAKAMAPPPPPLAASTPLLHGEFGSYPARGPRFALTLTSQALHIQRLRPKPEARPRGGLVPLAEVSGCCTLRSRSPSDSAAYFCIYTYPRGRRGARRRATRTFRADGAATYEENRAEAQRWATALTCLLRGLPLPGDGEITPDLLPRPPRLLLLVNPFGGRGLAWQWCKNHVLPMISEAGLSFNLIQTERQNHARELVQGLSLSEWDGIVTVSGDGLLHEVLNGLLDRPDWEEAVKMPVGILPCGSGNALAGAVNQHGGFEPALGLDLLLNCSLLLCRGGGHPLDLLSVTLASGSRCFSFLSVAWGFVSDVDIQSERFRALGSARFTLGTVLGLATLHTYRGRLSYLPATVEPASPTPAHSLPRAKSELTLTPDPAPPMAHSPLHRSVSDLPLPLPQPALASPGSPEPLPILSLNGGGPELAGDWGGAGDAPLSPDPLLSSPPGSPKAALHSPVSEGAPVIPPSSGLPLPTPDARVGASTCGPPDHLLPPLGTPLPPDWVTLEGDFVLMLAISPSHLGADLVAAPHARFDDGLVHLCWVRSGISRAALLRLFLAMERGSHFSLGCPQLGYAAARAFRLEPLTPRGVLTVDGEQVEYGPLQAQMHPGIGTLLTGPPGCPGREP

[3] = target: T1, Sphingosine kinase 2 (Homo sapiens); settings: at 1 µM
[4] = target: Casein kinase II subunit alpha (Homo sapiens) (UniProt P68400); settings: at 0.1 µM
Chain of Casein kinase II subunit alpha (Homo sapiens) (P68400 whole entry, looked up): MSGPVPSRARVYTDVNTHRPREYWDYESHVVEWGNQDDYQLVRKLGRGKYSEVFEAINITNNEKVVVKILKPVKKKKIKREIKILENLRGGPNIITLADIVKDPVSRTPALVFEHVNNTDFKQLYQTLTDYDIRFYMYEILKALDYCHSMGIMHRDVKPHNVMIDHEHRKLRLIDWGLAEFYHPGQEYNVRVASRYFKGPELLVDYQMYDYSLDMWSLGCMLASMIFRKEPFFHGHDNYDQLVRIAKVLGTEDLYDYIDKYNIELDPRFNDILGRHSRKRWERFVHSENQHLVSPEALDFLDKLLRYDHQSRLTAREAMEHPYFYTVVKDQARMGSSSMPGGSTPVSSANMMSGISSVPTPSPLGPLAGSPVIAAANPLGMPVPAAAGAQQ

[5] = target: Casein kinase II subunit alpha (Homo sapiens) (UniProt P68400); settings: at 1 µM
[6] = target: T2, Inhibitor of nuclear factor kappa-B kinase subunit alpha (Homo sapiens) (UniProt O15111); settings: at 0.1 µM
T2 sequence (whole entry): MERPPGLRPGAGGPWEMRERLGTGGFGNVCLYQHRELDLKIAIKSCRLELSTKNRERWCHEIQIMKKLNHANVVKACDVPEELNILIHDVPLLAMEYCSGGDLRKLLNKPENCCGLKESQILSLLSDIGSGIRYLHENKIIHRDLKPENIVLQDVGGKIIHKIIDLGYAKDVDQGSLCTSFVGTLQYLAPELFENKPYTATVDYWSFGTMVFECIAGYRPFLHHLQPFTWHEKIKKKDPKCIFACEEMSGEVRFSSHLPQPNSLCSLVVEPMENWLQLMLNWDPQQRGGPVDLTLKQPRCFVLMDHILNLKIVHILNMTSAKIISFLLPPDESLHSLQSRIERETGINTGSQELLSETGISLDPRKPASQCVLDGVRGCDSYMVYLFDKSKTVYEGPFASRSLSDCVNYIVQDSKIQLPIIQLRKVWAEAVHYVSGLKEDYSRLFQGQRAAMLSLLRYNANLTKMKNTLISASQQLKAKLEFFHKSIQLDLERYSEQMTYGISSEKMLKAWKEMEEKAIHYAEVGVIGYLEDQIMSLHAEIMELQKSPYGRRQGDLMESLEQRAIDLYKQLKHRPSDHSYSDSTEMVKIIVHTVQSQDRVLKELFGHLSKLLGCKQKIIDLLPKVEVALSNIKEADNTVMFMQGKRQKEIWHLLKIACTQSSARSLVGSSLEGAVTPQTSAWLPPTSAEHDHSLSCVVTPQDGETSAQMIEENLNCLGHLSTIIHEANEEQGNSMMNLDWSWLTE

[7] = target: T2, Inhibitor of nuclear factor kappa-B kinase subunit alpha (Homo sapiens); settings: at 1 µM
[8] = target: T3, Inhibitor of nuclear factor kappa-B kinase subunit beta (Homo sapiens) (UniProt O14920); settings: at 0.1 µM
T3 sequence (whole entry): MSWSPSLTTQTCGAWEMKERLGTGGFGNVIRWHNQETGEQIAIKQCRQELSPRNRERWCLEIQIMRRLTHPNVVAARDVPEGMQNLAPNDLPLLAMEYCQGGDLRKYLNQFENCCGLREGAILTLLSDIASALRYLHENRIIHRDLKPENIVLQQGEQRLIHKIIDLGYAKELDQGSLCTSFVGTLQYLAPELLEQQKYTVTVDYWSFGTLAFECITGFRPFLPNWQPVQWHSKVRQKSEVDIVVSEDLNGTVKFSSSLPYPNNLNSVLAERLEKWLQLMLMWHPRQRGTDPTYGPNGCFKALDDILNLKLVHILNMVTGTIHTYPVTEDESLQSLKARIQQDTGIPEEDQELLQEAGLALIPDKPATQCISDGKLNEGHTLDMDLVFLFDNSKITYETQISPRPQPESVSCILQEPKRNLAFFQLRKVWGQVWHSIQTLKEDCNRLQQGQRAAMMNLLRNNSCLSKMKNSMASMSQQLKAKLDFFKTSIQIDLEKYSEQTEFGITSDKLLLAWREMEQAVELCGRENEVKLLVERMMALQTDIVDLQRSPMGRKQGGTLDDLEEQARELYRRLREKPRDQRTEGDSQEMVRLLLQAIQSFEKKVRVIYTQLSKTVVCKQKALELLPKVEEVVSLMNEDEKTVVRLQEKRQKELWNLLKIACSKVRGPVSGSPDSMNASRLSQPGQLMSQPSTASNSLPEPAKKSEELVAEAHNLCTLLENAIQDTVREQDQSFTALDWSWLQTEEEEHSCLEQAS

[9] = target: T3, Inhibitor of nuclear factor kappa-B kinase subunit beta (Homo sapiens); settings: at 1 µM
[10] = target: T4, Inhibitor of nuclear factor kappa-B kinase subunit epsilon (Homo sapiens) (UniProt Q14164); settings: at 0.1 µM;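 also: mean inhibition of IKKε reported, from the GSK PKIS dataset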
T4 sequence (whole entry): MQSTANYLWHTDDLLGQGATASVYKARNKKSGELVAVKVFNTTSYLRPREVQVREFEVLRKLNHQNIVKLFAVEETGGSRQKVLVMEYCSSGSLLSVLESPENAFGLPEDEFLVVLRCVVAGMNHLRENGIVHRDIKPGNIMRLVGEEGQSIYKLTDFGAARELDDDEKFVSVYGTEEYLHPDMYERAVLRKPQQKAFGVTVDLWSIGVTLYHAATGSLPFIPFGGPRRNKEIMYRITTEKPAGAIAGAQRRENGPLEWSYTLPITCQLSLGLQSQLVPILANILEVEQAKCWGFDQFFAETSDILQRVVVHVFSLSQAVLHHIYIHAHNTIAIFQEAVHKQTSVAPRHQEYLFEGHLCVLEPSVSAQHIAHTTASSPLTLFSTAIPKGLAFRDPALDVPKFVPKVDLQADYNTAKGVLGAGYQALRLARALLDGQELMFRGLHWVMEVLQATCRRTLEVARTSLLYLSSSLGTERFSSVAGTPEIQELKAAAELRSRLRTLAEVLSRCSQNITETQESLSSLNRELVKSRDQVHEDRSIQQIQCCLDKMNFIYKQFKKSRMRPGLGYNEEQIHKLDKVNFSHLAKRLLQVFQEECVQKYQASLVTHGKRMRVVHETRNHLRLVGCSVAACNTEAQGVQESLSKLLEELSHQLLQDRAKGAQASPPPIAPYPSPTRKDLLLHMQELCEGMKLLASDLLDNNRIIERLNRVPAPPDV

Chain of Sphingosine kinase 1 (Homo sapiens) (Q9NYA1 whole entry): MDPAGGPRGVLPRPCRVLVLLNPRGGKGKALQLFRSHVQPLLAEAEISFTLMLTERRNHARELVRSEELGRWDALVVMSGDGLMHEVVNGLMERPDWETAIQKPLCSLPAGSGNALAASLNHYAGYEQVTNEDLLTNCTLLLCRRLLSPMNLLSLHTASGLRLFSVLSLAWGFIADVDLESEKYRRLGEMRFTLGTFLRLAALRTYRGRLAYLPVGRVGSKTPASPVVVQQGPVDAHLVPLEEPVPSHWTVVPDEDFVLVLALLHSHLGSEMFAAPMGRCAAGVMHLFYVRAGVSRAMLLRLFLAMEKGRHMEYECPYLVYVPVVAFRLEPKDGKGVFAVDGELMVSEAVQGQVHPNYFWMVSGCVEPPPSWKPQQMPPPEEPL

In the case of `Cc1ccc(C(=O)NC2CCCCC2)cc1-c1ccc(C(=O)NCC2CC2)cc1`, the inhibition [1] is reported as -0.86%, the inhibition [2] is reported as -0.91% and the inhibition [3] is reported as -1.61%. For the same molecule, the inhibition [4] was 0.66%, the inhibition [5] was -5.06% and the inhibition [6] was -3.35%. The inhibition [7] was -8.02%, the inhibition [8] was 3.29% and the inhibition [9] was -2.31%. It also gave an inhibition [10] of 1.75%.
